Consider seven compounds from PubChem BioAssay.

Experiment [1] is described as follows: reduced mouse 2C T cell binding to pMHC/ICAM-1 vesicles – MLPCN validation set, flow cytometry, LFA-1/ICAM-1 modulator project, pilot screen (AID 2523;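 active means response below a set limit, under 55% cells CD8-positive and vesicle-bound, and CD8 cells' 90th-percentile brightness under 279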;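 on vesicle binding response: mean PE anti-B7-1 fluorescence of CD8+ cells relative to row control; 100% = QL9-loaded vesicles with DMSO vehicle in the same plate row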). As to conditions: 2C mouse CD8+ T cells, at 7 µM, stronger effect = lower value; double positive events: measured here: CD8+/vesicle+ event percentage.
Experiment [2] addresses Integrin beta-1 (Homo sapiens) + Integrin alpha-4 (Homo sapiens) (UniProt P13612+P05556). Briefly: alpha4beta1 integrin LIBS antibody binding reduction – U937 cells, HUTS-21 mAb, flow cytometry, validation set, VLA-4 allosteric modulator project, pilot screen (AID 2674;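 active means inhibition above 50%, about 3 SD of the validation set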;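 further: antibody binding induced by the VLA-4 ligand LDV present at three times its Kd; 0% = LDV ligand with antibody and no compound and 100% = antibody without LDV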). The note with it: HUTS-21 LIBS mAb binding, at 6.7 µM, stronger effect = higher value, binding induced by LDV ligand. In general terms: A flow cytometer gives signals particle by particle.

The nature of experiment [3]: calorie-restriction mimetic ROS inhibitors, yeast – validation compound set, pilot screen (AID 2706;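 active means superoxide response below 65% of plate, a cut near 3 SD across the whole screen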;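 further: yeast exposed to compound for one week at 30 degrees C before staining; 100% = mean of all compound wells on the same plate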). The note with it: S. cerevisiae aging, superoxide DHE fluorescence; at 10 µM, stronger effect = lower value.
In experiment [4] the target is Beta-adrenergic receptor kinase 1 (Homo sapiens) (UniProt P25098). Briefly: GRK2 binders displacing RNA aptamer, biochemical, validation, human GRK2, bead flow cytometry (AID 488806;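 active means aptamer binding inhibition above 30%, about 3 SD of noise from non-fluorescent compounds; inactive means inhibition at or below 30%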). As to conditions: bead-bound GRK2, FAM-aptamer displacement, at 10 µM, stronger effect = higher value.
The target of experiment [5] is Beta-2 adrenergic receptor (Homo sapiens) (UniProt P07550). Briefly: agonist-induced loss of surface beta2AR – cell-based, FAP fluorogen, flow cytometry, validation set, pilot screen (AID 504459).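 Further: agonist-driven loss of surface beta2AR via internalization measured by FAP dye flow cytometry.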 The note with it: Am2.2-beta2AR cells, at 10 µM, stronger effect = higher value.
Experiment [6] deals with AP-2 complex subunit beta (Homo sapiens) (UniProt P63010). Briefly: beta-arrestin/AP2 interaction blockers – biochemical, validation set, GST-AP2 beads, flow cytometry, pilot screen (AID 504541;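 active means inhibition above 54%, about 3 SD of non-fluorescent compounds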;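 further: AP2 carries R879A mutation and is captured from E. coli lysate; bead-bound FITC arrestin peptide fluorescence measuring arrestin peptide binding to AP2; 0% = DMSO wells and 100% = excess unlabeled arrestin peptide control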). The note with it: FITC arrestin peptide, at 10 µM, stronger effect = higher value, AP2 beta2 appendage fragment, R879A mutant.
Experiment [7] can be described thus: cytosolic pH regulators acting via V-ATPase – S. cerevisiae, pHLuorin, HTS validation (AID 504600; in the data active means response above about 15%;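 further: plate controls were DMSO for no effect and reference compound for full effect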). The note with it: V-ATPase proton transport, at 10 µM, stronger effect = higher value.
Experiment [8] deals with anti-desmoglein-3 scFv antibody binding to human DSG3. Description: blockers of pathogenic pemphigus antibody–desmoglein-3 binding – biochemical, validation compound set, bead-based, flow cytometry, pilot screen (AID 588368;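 active means binding below the plate cutoff, the plate median minus 3 SD, with a reading above zero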;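 further: signal is the median channel fluorescence of bead-bound GFP antibody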). The note with it: Protein G beads, DSG3-Fc, scFv-GFP binding, at 10 µM, stronger effect = lower value.
Experiment [9] can be described thus: Nile Red efflux blockade in pump-expressing yeast – validation compound set, multiplex, phenotypic, pilot screen (AID 588506;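 active means efflux inhibition above 0.42, the validation set average plus 4 SD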;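 further: Nile Red retained in cells so higher fluorescence means more efflux inhibition; 0 = negative control wells and 1 = enniatin B 25 µM full block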). As to conditions: S. cerevisiae pump-expressing triplex, Nile Red efflux flow cytometry; at 10 µM; stronger effect = higher value; the pumps come from Candida albicans.
Experiment [10] concerns the target ATP-binding cassette sub-family B member 6 (Homo sapiens) (UniProt Q9NP58). Briefly: blockers of ABCB6-driven porphyrin uptake – K562-ABCB6 cells, flow cytometry, validation set, pilot screen (AID 588550;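 active means inhibition above the screen-wide mean plus 3 SD, about 51%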;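 further: 0% = DMSO wells and 100% = benzethonium chloride 70 µM positive control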). The note with it: K562-ABCB6 porphyrin accumulation, 1 h, at 10 µM, stronger effect = higher value.
Experiment [11] in a line: AML differentiation inducers, ER-HoxA9 marrow cells – cell-based, GFP/MAC1 double positive, flow cytometry, validation set, primary screen (AID 588685;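 active means differentiation response of at least 50%, scaled between solvent and reference control, from cells with both markers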;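 further: compound exposure lasts four days before antibody staining and flow analysis; 0% = DMSO wells and 100% = 5 µM fulvestrant positive control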). As to conditions: stronger effect = higher value, normalized: vehicle 0, fulvestrant 100.

Calls of active or inactive are those of the source.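 How the source made its calls, unless noted: active means percent response above 42, roughly 3 SD of non-fluorescent test compounds; inactive means the rest.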

Chain of Beta-2 adrenergic receptor (Homo sapiens) (P07550 whole entry, looked up): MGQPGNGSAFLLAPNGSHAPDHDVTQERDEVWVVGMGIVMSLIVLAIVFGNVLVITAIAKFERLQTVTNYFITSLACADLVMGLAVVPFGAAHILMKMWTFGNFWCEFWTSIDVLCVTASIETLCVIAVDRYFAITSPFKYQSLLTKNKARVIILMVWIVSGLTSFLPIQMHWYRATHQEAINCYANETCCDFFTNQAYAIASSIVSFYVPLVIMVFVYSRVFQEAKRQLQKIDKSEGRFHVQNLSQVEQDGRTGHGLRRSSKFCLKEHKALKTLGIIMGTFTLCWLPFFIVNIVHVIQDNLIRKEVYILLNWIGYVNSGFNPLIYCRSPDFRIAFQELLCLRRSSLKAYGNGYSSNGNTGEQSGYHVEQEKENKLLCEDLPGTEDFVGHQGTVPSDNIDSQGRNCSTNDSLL
Chain of AP-2 complex subunit beta (Homo sapiens) (P63010 whole entry, looked up, the tested form may be a part, one chain of several): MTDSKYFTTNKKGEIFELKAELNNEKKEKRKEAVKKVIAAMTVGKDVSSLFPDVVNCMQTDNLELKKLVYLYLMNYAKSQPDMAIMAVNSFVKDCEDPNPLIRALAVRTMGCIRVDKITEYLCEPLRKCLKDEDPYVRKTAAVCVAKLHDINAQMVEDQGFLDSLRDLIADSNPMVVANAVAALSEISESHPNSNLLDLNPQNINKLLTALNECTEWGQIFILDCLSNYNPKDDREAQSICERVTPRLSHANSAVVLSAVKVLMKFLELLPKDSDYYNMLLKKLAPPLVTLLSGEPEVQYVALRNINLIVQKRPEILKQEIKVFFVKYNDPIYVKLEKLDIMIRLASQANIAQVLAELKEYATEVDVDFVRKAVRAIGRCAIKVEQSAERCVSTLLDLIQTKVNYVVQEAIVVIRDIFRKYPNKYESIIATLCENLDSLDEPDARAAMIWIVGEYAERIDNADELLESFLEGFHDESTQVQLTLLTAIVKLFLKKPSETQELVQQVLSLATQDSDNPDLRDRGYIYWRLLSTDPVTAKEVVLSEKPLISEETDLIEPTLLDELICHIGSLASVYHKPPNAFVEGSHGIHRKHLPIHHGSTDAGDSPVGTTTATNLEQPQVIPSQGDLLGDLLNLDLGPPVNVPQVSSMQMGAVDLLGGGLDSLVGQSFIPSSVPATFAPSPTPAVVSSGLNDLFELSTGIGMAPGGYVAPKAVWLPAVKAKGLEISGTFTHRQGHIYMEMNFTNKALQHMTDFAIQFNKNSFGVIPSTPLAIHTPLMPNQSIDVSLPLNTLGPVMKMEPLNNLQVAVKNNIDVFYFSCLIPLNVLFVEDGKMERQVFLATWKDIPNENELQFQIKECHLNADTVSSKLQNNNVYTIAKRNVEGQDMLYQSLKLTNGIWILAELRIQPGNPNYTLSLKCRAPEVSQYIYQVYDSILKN
Chain of ATP-binding cassette sub-family B member 6 (Homo sapiens) (Q9NP58 whole entry, looked up): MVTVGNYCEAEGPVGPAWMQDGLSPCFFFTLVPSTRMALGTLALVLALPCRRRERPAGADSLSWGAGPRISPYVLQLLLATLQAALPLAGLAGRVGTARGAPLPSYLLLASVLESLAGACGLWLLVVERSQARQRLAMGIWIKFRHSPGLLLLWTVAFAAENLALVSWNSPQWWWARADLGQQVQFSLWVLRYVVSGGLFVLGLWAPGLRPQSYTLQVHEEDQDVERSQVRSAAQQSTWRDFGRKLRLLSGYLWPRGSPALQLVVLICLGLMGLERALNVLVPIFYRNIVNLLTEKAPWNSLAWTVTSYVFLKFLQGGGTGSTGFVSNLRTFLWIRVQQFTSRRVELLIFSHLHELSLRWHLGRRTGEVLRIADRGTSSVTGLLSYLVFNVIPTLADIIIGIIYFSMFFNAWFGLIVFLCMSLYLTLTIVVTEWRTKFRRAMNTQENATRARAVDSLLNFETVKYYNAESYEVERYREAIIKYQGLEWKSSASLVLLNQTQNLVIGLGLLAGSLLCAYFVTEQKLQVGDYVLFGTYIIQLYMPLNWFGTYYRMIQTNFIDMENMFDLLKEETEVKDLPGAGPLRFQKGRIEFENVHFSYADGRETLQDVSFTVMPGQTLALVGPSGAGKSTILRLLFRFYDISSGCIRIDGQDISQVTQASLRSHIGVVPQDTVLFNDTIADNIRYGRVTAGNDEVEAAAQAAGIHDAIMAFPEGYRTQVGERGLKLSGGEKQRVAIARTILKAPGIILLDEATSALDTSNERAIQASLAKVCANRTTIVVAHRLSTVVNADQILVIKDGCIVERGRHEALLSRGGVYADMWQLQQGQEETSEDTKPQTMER
Chain of Integrin beta-1 (Homo sapiens) + Integrin alpha-4 (Homo sapiens) (P05556 whole entry, looked up): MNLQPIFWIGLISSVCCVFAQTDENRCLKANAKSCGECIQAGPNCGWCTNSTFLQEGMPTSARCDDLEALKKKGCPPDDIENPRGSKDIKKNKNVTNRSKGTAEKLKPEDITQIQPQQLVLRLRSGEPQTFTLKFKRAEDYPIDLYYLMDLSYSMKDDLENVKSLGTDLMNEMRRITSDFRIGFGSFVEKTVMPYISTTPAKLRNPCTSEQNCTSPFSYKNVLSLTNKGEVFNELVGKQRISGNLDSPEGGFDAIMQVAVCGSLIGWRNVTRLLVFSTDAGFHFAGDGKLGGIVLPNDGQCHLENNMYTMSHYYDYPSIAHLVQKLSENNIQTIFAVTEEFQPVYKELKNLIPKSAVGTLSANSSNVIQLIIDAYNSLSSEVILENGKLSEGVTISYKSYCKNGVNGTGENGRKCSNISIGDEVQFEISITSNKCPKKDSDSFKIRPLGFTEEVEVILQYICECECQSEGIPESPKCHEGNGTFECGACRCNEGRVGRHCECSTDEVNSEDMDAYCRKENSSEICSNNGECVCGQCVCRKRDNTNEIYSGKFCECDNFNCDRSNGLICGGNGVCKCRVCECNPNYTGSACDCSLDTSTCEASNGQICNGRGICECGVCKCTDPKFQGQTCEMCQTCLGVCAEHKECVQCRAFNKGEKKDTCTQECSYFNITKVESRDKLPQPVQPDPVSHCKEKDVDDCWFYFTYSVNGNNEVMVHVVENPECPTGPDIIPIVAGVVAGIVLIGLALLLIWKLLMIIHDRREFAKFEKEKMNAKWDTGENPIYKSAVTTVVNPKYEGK
Chain of Integrin beta-1 (Homo sapiens) + Integrin alpha-4 (Homo sapiens) (P13612 whole entry, looked up): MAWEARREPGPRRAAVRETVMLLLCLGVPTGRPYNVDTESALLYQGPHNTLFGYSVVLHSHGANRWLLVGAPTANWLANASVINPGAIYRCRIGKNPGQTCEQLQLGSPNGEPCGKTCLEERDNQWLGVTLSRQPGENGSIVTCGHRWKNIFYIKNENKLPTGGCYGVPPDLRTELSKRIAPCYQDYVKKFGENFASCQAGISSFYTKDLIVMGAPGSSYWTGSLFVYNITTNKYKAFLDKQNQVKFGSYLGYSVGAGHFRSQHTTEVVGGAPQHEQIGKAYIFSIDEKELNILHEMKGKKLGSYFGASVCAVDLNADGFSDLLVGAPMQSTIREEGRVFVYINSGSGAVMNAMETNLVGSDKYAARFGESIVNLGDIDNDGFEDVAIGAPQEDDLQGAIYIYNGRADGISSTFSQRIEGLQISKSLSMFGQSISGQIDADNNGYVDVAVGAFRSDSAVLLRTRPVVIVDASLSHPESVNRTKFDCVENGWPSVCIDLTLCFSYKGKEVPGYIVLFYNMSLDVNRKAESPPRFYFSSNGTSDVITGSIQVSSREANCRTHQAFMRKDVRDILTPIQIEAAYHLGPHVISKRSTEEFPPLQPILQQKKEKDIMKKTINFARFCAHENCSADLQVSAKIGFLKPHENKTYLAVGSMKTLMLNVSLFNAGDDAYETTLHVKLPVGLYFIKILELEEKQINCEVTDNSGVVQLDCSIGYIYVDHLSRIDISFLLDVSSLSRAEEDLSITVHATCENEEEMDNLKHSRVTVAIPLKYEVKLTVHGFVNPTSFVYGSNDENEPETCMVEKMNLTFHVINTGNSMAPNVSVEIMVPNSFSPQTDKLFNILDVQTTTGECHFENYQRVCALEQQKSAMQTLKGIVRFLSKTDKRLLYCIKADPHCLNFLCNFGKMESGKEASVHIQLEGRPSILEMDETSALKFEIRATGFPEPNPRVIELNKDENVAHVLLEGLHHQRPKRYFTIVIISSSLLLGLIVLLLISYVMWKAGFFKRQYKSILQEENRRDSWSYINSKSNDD
Chain of Beta-adrenergic receptor kinase 1 (Homo sapiens) (P25098 whole entry, looked up): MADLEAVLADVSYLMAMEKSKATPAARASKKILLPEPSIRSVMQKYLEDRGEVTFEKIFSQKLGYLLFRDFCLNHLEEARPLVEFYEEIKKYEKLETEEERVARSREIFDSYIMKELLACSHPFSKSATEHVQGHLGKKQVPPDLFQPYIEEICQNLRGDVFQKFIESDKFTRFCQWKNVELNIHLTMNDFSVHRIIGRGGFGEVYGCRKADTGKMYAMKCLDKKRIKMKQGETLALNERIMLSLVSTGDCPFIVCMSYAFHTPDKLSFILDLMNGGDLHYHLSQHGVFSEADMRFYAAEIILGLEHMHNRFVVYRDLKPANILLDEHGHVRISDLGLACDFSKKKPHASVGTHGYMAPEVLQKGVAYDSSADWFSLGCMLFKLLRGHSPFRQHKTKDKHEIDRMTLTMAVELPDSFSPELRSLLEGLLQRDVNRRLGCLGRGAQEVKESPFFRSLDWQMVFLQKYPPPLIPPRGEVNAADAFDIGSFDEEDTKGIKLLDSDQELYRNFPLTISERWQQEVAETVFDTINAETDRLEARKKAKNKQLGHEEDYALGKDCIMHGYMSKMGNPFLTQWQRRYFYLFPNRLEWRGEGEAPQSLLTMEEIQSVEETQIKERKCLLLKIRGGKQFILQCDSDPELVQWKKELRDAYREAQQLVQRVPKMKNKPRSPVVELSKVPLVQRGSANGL

As a reminder, the inhibition is the relative decrease from the control value, in per cent. For the compound `COc1cc(OC)c(C2C(C#N)=C(N)OC3=C2C(=O)CC(C)(C)C3)cc1OC` (centres undefined), the double positive events in experiment [1] was determined as 59.9%. Also, the vesicle binding response in experiment [1] is 137% (inactive). The inhibition in [2] was 5.61% (inactive); in experiment [6], 5.17% (inactive); in experiment [10], 13% (inactive). Besides, the superoxide response (% of plate) in experiment [3] is 109% (inactive). Further, the aptamer binding inhibition in experiment [4] was 2% (inactive). Further, the response was 10.6% (inactive) in [5] and -1.86% (inactive) in experiment [7]. For the same compound, the binding (% of control) in experiment [8] is 102% (inactive). Moreover, the efflux inhibition (fraction of control) in [9] is -0.38 (inactive). Also, in [11], the differentiation response was -11.9% (inactive).

In turn, `O=C(c1ccc([N+](=O)[O-])cc1)N1CCSC1c1ccccc1Cl` (centres undefined) came in with a double positive events in [1] of 77.4%. In [1], the vesicle binding response was 441% (inactive). Moreover, the inhibition in [2] was -9.98% (inactive); in [6], -8.18% (inactive); in experiment [10], 5% (inactive). In experiment [3], the superoxide response (% of plate) was 91% (inactive). The aptamer binding inhibition in experiment [4] was 4% (inactive). The response is -12.5% (inactive) in experiment [5] and -2.22% (inactive) in experiment [7]. Besides, the binding (% of control) in [8] is 101% (inactive). Further, the efflux inhibition (fraction of control) in experiment [9] was -0.1 (inactive). Also, the differentiation response in experiment [11] is 0.8% (inactive).

Take `C=CCN1C(=O)c2oc3ccccc3c(=O)c2C1c1ccc(O)c(OC)c1` (centres undefined): the double positive events in [1] was 60.1%. In addition, the vesicle binding response in experiment [1] is 150% (inactive). The figures for the inhibition in [2], in experiment [6] and in [10] were 10.5% (inactive), -0.24% (inactive) and 0% (inactive), respectively. Also, in [3], the superoxide response (% of plate) was 102% (inactive). The aptamer binding inhibition in experiment [4] is 2% (inactive). For the same compound, the response in experiment [5] was 105% (active); in experiment [7], 2.05% (inactive). In [8], the binding (% of control) is 99.1% (inactive). Besides, the efflux inhibition (fraction of control) in experiment [9] was 0.37 (inactive). Moreover, in experiment [11], the differentiation response was 40.8% (inactive).

`O=C1N[C@@H](Cc2cnc[nH]2)C(=O)N2CCC[C@@H]12` displayed a double positive events in experiment [1] of 59.8%. The vesicle binding response in experiment [1] is 103% (inactive). The inhibition in experiment [2] was 12.3% (inactive); in experiment [6], -3.62% (inactive); in experiment [10] it was -2% (inactive). In [3], the superoxide response (% of plate) is 125% (inactive). Also, the aptamer binding inhibition in [4] is 2% (inactive). Besides, the response was 6.03% (inactive) in [5] and 6.06% (inactive) in experiment [7]. In [8], the binding (% of control) is 100% (inactive). Moreover, the efflux inhibition (fraction of control) in experiment [9] was -0.07 (inactive). Also, the differentiation response in [11] is -7.5% (inactive).

On to `COc1cccc(OC)c1C(=O)NCCSC1CCCCC1`, for which the double positive events in experiment [1] stood at 61.3%. Further, the vesicle binding response in [1] was 68.6% (inactive). For the same compound, the inhibition in experiment [2] was 1.59% (inactive); in experiment [6], -3.95% (inactive); in experiment [10], -5% (inactive). Further, the superoxide response (% of plate) in experiment [3] was 85.2% (inactive). In experiment [4], the aptamer binding inhibition is 1% (inactive). For the same compound, the response in experiment [5] is 0.14% (inactive); in experiment [7], -0.98% (inactive). In addition, in [8], the binding (% of control) is 104% (inactive). In addition, in [9], the efflux inhibition (fraction of control) was -0.25 (inactive). Moreover, the differentiation response in experiment [11] was -16.3% (inactive).

In experiment [1], `Cc1cc(C(=O)NC(CC(C)C)C(=O)O)cc(C)c1[N+](=O)[O-]` (centres undefined) had a double positive events of 61.7%. Besides, in [1], the vesicle binding response was 204% (inactive). In addition, the inhibition in [2] is -2.43% (inactive); in experiment [6], 1.45% (inactive); in experiment [10] it was 17% (inactive). For the same compound, the superoxide response (% of plate) in experiment [3] is 96.9% (inactive). In addition, in experiment [4], the aptamer binding inhibition was 4% (inactive). For the same compound, the results for the response in [5] and in experiment [7] were 1% (inactive) and -4.26% (inactive), respectively. Further, in [8], the binding (% of control) was 99% (inactive). For the same compound, the efflux inhibition (fraction of control) in experiment [9] is -0.12 (inactive). Moreover, the differentiation response in experiment [11] was -10.4% (inactive).

On to `COc1ccc(Cl)cc1C(=O)NCCc1ccc(S(=O)(=O)NC(=O)NC2CCCCC2)cc1`, for which the double positive events in experiment [1] was found to be 60.4%. In addition, the vesicle binding response in [1] was 155% (inactive). Moreover, the inhibition is -10.5% (inactive) in [2], 3.88% (inactive) in [6] and 8% (inactive) in experiment [10]. Besides, in experiment [3], the superoxide response (% of plate) is 114% (inactive). Moreover, in [4], the aptamer binding inhibition is 4% (inactive). Also, the figures for the response in [5] and in experiment [7] were -18.8% (inactive) and -2.06% (inactive), respectively. Also, the binding (% of control) in experiment [8] was 101% (inactive). Moreover, the efflux inhibition (fraction of control) in [9] is -0.28 (inactive). Also, the differentiation response in experiment [11] was -10.4% (inactive).
